Broadly, the inhibition is the drop in the measured response relative to a control, in per cent.
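Also: mean inhibition of PRKG2 from the GSK PKIS screen.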

This assay concerns the target T1, cGMP-dependent protein kinase 2 (Homo sapiens) (UniProt Q13237).
T1 sequence (whole entry): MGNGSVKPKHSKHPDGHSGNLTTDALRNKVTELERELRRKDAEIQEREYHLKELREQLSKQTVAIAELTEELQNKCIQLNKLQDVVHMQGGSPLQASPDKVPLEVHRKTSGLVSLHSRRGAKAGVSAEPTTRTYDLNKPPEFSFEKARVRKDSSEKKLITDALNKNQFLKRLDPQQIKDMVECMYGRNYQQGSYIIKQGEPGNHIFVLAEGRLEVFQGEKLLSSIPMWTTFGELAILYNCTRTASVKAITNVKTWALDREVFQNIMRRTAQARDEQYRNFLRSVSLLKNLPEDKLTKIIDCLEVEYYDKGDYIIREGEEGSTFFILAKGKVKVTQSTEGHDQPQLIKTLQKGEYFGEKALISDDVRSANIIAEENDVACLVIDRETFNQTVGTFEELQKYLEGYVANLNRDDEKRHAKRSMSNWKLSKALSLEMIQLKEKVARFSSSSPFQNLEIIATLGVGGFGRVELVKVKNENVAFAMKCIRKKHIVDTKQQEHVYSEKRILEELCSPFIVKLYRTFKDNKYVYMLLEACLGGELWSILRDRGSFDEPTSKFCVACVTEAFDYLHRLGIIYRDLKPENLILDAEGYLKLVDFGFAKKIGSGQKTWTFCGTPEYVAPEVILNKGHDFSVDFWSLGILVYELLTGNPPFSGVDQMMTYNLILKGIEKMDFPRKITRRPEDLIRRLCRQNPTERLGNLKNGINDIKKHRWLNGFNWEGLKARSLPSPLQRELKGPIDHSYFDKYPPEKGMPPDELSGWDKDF
As to conditions: at 1 µM.
Consider `CS(=O)(=O)CCNCc1nc(-c2ccc3ncnc(Nc4ccc(OCc5cccc(C(F)(F)F)c5)cc4)c3c2)cs1`, for which the inhibition stood at 1.54%.

Regarding `Nc1nccc(-c2c(-c3ccc(F)cc3)ncn2CCCN2CCOCC2)n1`, the inhibition is 3.95%. The value for `NS(=O)(=O)c1ccc(Nc2cc(-c3cccc(O)c3)n[nH]2)cc1` was 5.03%.

Regarding `NS(=O)(=O)c1cccc(Nc2cc(-c3ccc(F)cc3)n[nH]2)c1`, the inhibition came to 6.86%. With `Cc1ccc2c(-c3ccnc(Nc4ccc5c(c4)OCCO5)n3)c(-c3ccc(C(F)(F)F)cc3)nn2n1` the figure was 2.42%. The value for `Cc1cc(O)cc(C)c1/C=C/c1cncc(C(=O)N(C)C)c1` was 3.78%; that for `CN(C)c1cc2c(Nc3ccc4c(cnn4Cc4ccccc4)c3)ncnc2cn1` was 2.77%; that for `COC(=O)c1ccc2c(c1)C(=Cc1cc(Br)c(O)c(Br)c1)C(=O)N2` was 6.29%. With `Nc1nccc(-c2c(-c3ccc(F)cc3)nn3cc(C(F)(F)F)ccc23)n1` the figure was -0.08%; with `COc1cccc(-n2nc(C)c3c(N/N=C(\C)c4ccncc4)ncnc32)c1`, -0.19%. In the case of `Cc1cc(Cl)cc2c1NC(=O)C2=NNc1ccc(S(N)(=O)=O)cc1`, the inhibition turned out to be 2%. With `Cc1ccc(O)cc1Nc1ccnc2ccc(S(C)(=O)=O)cc12` the figure was 4.03%.

Regarding `COc1cccc(-n2ncc3c(N/N=C/c4ccc(S(C)(=O)=O)cc4)ncnc32)c1`, the inhibition was found to be 1.79%. The value for `NS(=O)(=O)c1ccc(-c2cc3ccncc3cc2OCc2ccccc2)cc1` was 3.35%.

In the case of `Cc1ccc2c(c1)/C(=N/Nc1ccc(S(N)(=O)=O)cc1)C(=O)N2`, the inhibition worked out at 3.82%. Consider `CCCN1CCCC(c2ccc(Nc3nc(Nc4cc(F)ccc4C(N)=O)c4cc[nH]c4n3)c(OC)c2)C1` (stereo not drawn), for which the inhibition was found to be 26.3%. With `COC(=O)c1cncc(/C=C/c2c(C)cc(O)cc2C)c1` the figure was 2.4%; with `Cc1ccc(Nc2ccnc(Nc3cccc(C(N)=O)c3)n2)cc1O`, 7.68%. Turning to `Nc1ccc(C#Cc2cncnc2Nc2ccc(OCc3cccc(F)c3)c(Cl)c2)cc1`, the inhibition was determined as 0.99%. In the case of `CN(C)C(=O)O[C@@H]1CN[C@@H](C#Cc2cc3ncnc(Nc4ccc(OCc5cccc(F)c5)c(Cl)c4)c3s2)C1`, the inhibition was determined as 2.7%. The value for `NS(=O)(=O)c1ccc(N/N=C2\C(=O)Nc3ccc(Cl)cc32)cc1` was 5.8%; that for `Cc1nc(-c2ccccc2)n2nc(NCCCN3CCOCC3)ncc12` was 3.07%; that for `CCOc1nccc2c1nc(-c1nonc1N)n2CC` was 43.1%. With `O=S(=O)(CCOCc1ccc(-c2ccc3ncnc(Nc4ccc(OCc5cccc(F)c5)c(Cl)c4)c3c2)o1)c1ccccc1` the figure was 2.63%; with `NC(=O)c1cccc(Nc2nccc(Nc3cccc(F)c3)n2)c1`, 0.47%. The value for `C[C@@H](Oc1cc(-n2cnc3ccc(OCC4CCN(C)CC4)cc32)sc1C(N)=O)c1ccccc1C(F)(F)F` was 0.31%.

Turning to `FC(F)(F)c1ccc(-c2nn3ncccc3c2-c2ccnc(Nc3ccc4c(c3)OCCO4)n2)cc1`, the inhibition was found to be 4.83%. For the compound `Cc1cc(-c2ccccn2)cc(C)c1/C=C/c1cncc(-c2nn[nH]n2)c1`, the inhibition is 5.89%. With `COc1ccc2ncnc(Nc3ccc(OCc4ccccc4)cc3)c2c1` the figure was 2.5%. The value for `CN(C)CCCn1c(-c2nonc2N)nc2cnccc21` was 5.66%; that for `[O-][S+]1CCN(Cc2ccc(-c3ccc4ncnc(Nc5ccc(OCc6ccccc6)c(Cl)c5)c4c3)o2)CC1` was 2.95%; that for `OCc1ccc(-c2nc(-c3ccccn3)c(-c3ccc4c(c3)OCO4)[nH]2)cc1` was 3.26%.

Consider `COc1cc(Nc2nccc(-c3cnn4ncccc34)n2)cc(OC)c1`, for which the inhibition is 24.4%.

Source of the values: ChEMBL document CHEMBL1961873, “Compounds: GSK PKIS; Assays: Nanosyn kinase panel” (2012).
